Screens as filed in PubChem BioAssay.
BoNT-F LC inh: BoNT F light chain protease inhibition. Multiplex microsphere protease cleavage assay, flow cytometry. inhibition, % at 10 µM. 0.22% of 360,000 active. AID 588497; in the data active means inhibition above about 35%, passing the limit was not always enough; inconclusive means no clear call, values can overlap the other calls; further: plate controls were buffer without enzyme for full effect and enzyme alone for no effect
Mtb FBA inh: Mtb fructose-bisphosphate aldolase inhibition. purified M. tuberculosis FBA, fluorescence read-out. 2.3% of 360,000 active. P9WQA3. inhibition, % at 1 µM; in the data active means inhibition above about 27%;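 further: 0% = vehicle and 100% = reference inhibitor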
GDH-TPI counter: counter-screen for M. tuberculosis FBA inhibitors: GDH-TPI coupled enzymes; GDH-TPI coupled enzyme counterscreen, NADH absorbance; inhibition, % at 4.8 µM; 1.2% of 360,000 active; in the data active means inhibition above about 30%;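 further: 0% = DMSO wells and 100% = wells lacking the enzyme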
BoNT-A LC inh2: inhibitors of Botulinum neurotoxin A light chain protease. 0.17% of 360,000 active. multiplex microsphere protease substrate cleavage, flow cytometry. inhibition, % at 10 µM; in the data active means inhibition above about 30%; inconclusive means no clear call, values can overlap the other calls; further: plate controls were buffer without enzyme for full effect and enzyme alone for no effect
Anthrax LF prot: inhibitors of Bacillus anthracis lethal factor protease; 0.12% of 360,000 active; multiplex microsphere protease cleavage assay, LF; AID 588501; P15917; inhibition, % at 10 µM; in the data active means inhibition above about 30%; inconclusive means no clear call, values can overlap the other calls; further: plate controls were buffer without enzyme for full effect and enzyme alone for no effect
Target sequence (P15917 whole entry, looked up): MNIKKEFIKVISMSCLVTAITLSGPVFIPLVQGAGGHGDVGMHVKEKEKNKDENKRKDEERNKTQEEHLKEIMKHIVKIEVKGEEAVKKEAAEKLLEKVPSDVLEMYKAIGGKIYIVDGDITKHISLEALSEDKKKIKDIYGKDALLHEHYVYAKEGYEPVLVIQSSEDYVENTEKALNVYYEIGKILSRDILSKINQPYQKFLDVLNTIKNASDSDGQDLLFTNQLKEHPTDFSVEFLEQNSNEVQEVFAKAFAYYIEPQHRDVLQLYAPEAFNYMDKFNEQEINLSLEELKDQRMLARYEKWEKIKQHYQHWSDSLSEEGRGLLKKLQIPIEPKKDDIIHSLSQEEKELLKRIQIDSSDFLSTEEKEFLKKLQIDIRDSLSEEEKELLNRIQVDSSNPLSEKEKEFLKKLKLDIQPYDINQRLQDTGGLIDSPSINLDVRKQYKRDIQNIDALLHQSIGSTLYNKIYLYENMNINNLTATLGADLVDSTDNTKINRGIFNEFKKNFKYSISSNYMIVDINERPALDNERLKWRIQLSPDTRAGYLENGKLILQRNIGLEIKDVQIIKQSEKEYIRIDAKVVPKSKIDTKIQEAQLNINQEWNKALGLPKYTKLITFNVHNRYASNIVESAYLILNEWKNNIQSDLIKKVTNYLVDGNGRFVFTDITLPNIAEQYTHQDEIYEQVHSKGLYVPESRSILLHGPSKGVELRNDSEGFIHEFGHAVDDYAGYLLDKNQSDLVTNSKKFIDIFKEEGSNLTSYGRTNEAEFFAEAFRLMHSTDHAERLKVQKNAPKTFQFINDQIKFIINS
Bead autofluor: flagged as autofluorescent in microsphere protease counterscreen | compound autofluorescence counterscreen, microsphere flow cytometry; active compounds read high | fluorescence intensity (no concentration beside the values) | 3.1% of 360,000 active | AID 624483; in the data active means fluorescence intensity above about 16000; inconclusive means no clear call, values can overlap the other calls
BoNT-A LC CP1: blocks botulinum neurotoxin A light chain protease; multiplex microsphere protease assay, flow cytometry; inhibition, % at 10 µM; shares compounds with BoNT-F LC inh; 3% of 720 active; in the data active means inhibition above about 32%
BoNT-F LC CP1: blocks botulinum neurotoxin F light chain protease; inhibition, % at 10 µM; 720 tested, under 10 active; multiplex microsphere protease cleavage assay, flow cytometry; AID 602140; shares compounds with BoNT-F LC inh
LF protease CP1: blocks anthrax lethal factor protease; shares compounds with BoNT-F LC inh; multiplex microsphere protease cleavage assay, LF; 720 tested, under 10 active; AID 602142; inhibition, % at 10 µM
* hit, by the source's call. Sampled rows, rich in hits. Any-hit rate of the full collection: about 6.6%. Unless noted, how the calls were made is not given here.

COc1ccccc1NC(=O)Cn1nnc(-c2ccccc2NC(=O)c2cc3ccccc3oc2=O)n1 was read as BoNT-F LC inh -4, Mtb FBA inh -1, GDH-TPI counter 0, BoNT-A LC inh2 0, Anthrax LF prot 6 and Bead autofluor 9345.
Screening C=CCC[C@@H](Cc1ccc(F)cc1)C(=O)OC[C@H](Cc1c[nH]c2ccccc12)NC(=O)[C@H](CC=C)CC(=O)N(CCO)Cc1ccccc1 returned BoNT-F LC inh -2, Mtb FBA inh -1, GDH-TPI counter -1, BoNT-A LC inh2 0, Anthrax LF prot -2 and Bead autofluor 3813.
`Cc1ccccc1NC(=O)c1cccnc1` gave BoNT-F LC inh 66*, Mtb FBA inh 4, GDH-TPI counter 7, BoNT-A LC inh2 3, Anthrax LF prot 10, Bead autofluor 3631, BoNT-A LC CP1 0, BoNT-F LC CP1 -1 and LF protease CP1 1.
Screening Cc1cc(C)n(CC(O)Cn2c(C)c(C)c3ccccc32)n1 (configuration not stated) returned BoNT-F LC inh 35*, Mtb FBA inh 7, GDH-TPI counter 8, BoNT-A LC inh2 4, Anthrax LF prot 7, Bead autofluor 4825, BoNT-A LC CP1 0, BoNT-F LC CP1 -2 and LF protease CP1 4.
Screening CCOC(=O)Cc1nc2nc(C)cc(C)n2n1 returned BoNT-F LC inh 4, Mtb FBA inh -3, GDH-TPI counter -4, BoNT-A LC inh2 0, Anthrax LF prot 4 and Bead autofluor 4604.
CCOC(=O)C1=CCN(S(=O)(=O)c2ccccc2Br)C1c1cccc(F)c1 (configuration not stated) was read as BoNT-F LC inh -3, Mtb FBA inh -2, BoNT-A LC inh2 -1, Anthrax LF prot -5 and Bead autofluor 5571.
`O=c1c(/C=C(\O)c2ccccc2)nc2ccccc2n1-c1ccccc1` gave BoNT-F LC inh active, Mtb FBA inh -22, GDH-TPI counter -1, BoNT-A LC inh2 61*, Anthrax LF prot 41*, Bead autofluor 17938*, BoNT-A LC CP1 40*, BoNT-F LC CP1 36* and LF protease CP1 32*.
Screening Cc1cc2ccccc2n1CCNC(=O)C1CCCC1 returned BoNT-F LC inh -99, Mtb FBA inh 6, GDH-TPI counter 12, BoNT-A LC inh2 163*, Anthrax LF prot 7, Bead autofluor 909, BoNT-A LC CP1 1, BoNT-F LC CP1 0 and LF protease CP1 0.
COc1ccccc1CNC(=O)CNC(=O)[C@@H]1Cc2ccccc2CN1 was read as BoNT-F LC inh 0, Mtb FBA inh -2, GDH-TPI counter -2, BoNT-A LC inh2 0, Anthrax LF prot 0 and Bead autofluor 5338.
CCCCN(C=O)c1c(CC)nc2ccc(C(=O)NCc3ccc4c(c3)OCO4)cn12 was read as BoNT-F LC inh 0, Mtb FBA inh 1, GDH-TPI counter -8, BoNT-A LC inh2 -1, Anthrax LF prot -7 and Bead autofluor 4214.
Screening O=C(NC1CS(=O)(=O)CC1NCc1ccccc1)c1ccccc1 (configuration not stated) returned BoNT-F LC inh 72*, Mtb FBA inh 0, GDH-TPI counter -1, BoNT-A LC inh2 5, Anthrax LF prot 5, Bead autofluor 8686, BoNT-A LC CP1 0, BoNT-F LC CP1 -4 and LF protease CP1 0.
`Cc1ccc(OCC2Cn3c(nc4c3c(=O)[nH]c(=O)n4C)O2)cc1C` (configuration not stated) gave BoNT-F LC inh 14, Mtb FBA inh 0, GDH-TPI counter 12, BoNT-A LC inh2 2, Anthrax LF prot 31*, Bead autofluor 3017, BoNT-A LC CP1 -1, BoNT-F LC CP1 -10 and LF protease CP1 2.
For CCc1nc2ccc(C(=O)N(C)C(C)C)cn2c1N(CCC(C)C)CCN(C)C the results were BoNT-F LC inh 3, Mtb FBA inh -2, GDH-TPI counter 1, BoNT-A LC inh2 0, Anthrax LF prot -2 and Bead autofluor 3494.
`Cc1nnc(SCC(=O)Nc2sccc2C(N)=O)n1Cc1ccccc1` gave BoNT-F LC inh 36*, Mtb FBA inh 3, GDH-TPI counter -4, BoNT-A LC inh2 inconclusive, Anthrax LF prot 6, Bead autofluor 5801, BoNT-A LC CP1 -1, BoNT-F LC CP1 -6 and LF protease CP1 -1.
For COc1ccccc1-c1ccc(SCc2ccccc2)nn1 the results were BoNT-F LC inh 6, Mtb FBA inh 4, GDH-TPI counter -3, BoNT-A LC inh2 32*, Anthrax LF prot 25, Bead autofluor 4296, BoNT-A LC CP1 6, BoNT-F LC CP1 -12 and LF protease CP1 2.
`CC(C)Cc1cc(C(=O)Nc2ccccc2)c2ccccc2n1` gave BoNT-F LC inh 43*, Mtb FBA inh 2, GDH-TPI counter 7, BoNT-A LC inh2 -1, Anthrax LF prot -6, Bead autofluor 3635, BoNT-A LC CP1 -1, BoNT-F LC CP1 -4 and LF protease CP1 0.
Screening O=C(NCc1ccc(F)cc1)Nc1ccc(Cl)cc1 returned BoNT-F LC inh 1, Mtb FBA inh 1, GDH-TPI counter 1, BoNT-A LC inh2 0, Anthrax LF prot -2 and Bead autofluor 4600.
Screening COc1cccc(NC(=O)c2oc3ccccc3c2NC(=O)C(C)(C)C)c1 returned BoNT-F LC inh 53*, Mtb FBA inh 5, GDH-TPI counter 13, BoNT-A LC inh2 44*, Anthrax LF prot -14, Bead autofluor 6579, BoNT-A LC CP1 -1, BoNT-F LC CP1 -3 and LF protease CP1 0.
`CCN(CC)S(=O)(=O)c1ccc(C)c(C(=O)Oc2cccc(-c3cnc4ccccc4n3)c2)c1` gave BoNT-F LC inh 35*, Mtb FBA inh -4, GDH-TPI counter 5, BoNT-A LC inh2 6, Anthrax LF prot -1, Bead autofluor 2119, BoNT-A LC CP1 -2, BoNT-F LC CP1 -5 and LF protease CP1 -7.
Screening Cc1nn(S(=O)(=O)c2ccccc2)c(C)c1S(=O)(=O)N1CCOCC1 returned BoNT-F LC inh -14, Mtb FBA inh 2, GDH-TPI counter 13, BoNT-A LC inh2 -3, Anthrax LF prot -3 and Bead autofluor 4844.
`Cc1n[nH]c(C)c1CCNC(=O)C1CCC(=O)N(CCc2cccc(F)c2)C1` (configuration not stated) gave BoNT-F LC inh 35*, Mtb FBA inh -3, GDH-TPI counter 7, BoNT-A LC inh2 13, Anthrax LF prot -1, Bead autofluor inconclusive, BoNT-A LC CP1 0, BoNT-F LC CP1 -4 and LF protease CP1 -1.
`COc1ccc(CNC(=O)CCSCc2cccc(Cl)c2)c(OC)c1` gave BoNT-F LC inh 2, Mtb FBA inh 2, GDH-TPI counter 3, BoNT-A LC inh2 0, Anthrax LF prot -1 and Bead autofluor 2749.
